The subject of the assay is HEK293T (UBE3A T485A transfected, BAR Wnt reporter). The assay can be described thus: Wnt reporter firefly/Renilla luciferase ratio relative to plate median (fold (linear ratio)); higher = more Wnt/beta-catenin reporter activation. To be noted: 24 h. The procedure, abridged: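 HEK293T cells were seeded at 4500 cells/well in white 384-well plates and grown in DMEM with 10% FBS at 37°C and 5% CO2. The cells were transfected using Fugene 6 with a BAR firefly luciferase Wnt reporter, TK-Renilla and an expression plasmid, and four hours later robots added the chemicals at 0.01–100 uM for 24 h before a Dual-Glo luciferase readout. Wnt activity was taken as the firefly/Renilla ratio and cell health as raw Renilla, each median-centred per plate. Values are averages of four biological replicates.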

Structures are written as SMILES. Over roughly 1,100 compounds, “Wnt reporter firefly/Renilla luciferase ratio relative to plate median” has its median near 1.1; the highest 2% begin near 1.6. The list comes from a sample in which the highest values are over-represented; it also holds similar structures and randomly drawn compounds.

Consider `CO[C@H]1/C=C/O[C@@]2(C)Oc3c(C)c(O)c4c(O)c(c(/C=N/N5CCN(C)CC5)c(O)c4c3C2=O)NC(=O)/C(C)=C\C=C\[C@H](C)[C@H](O)[C@@H](C)[C@@H](O)[C@@H](C)[C@H](OC(C)=O)[C@@H]1C` [Rifampicin], for which the “Wnt reporter firefly/Renilla luciferase ratio” value is 1.29 (concentration: 0.1 uM), 1.07 (concentration: 1 uM), 1.27 (concentration: 10 uM) and 0.362 (concentration: 100 uM).

As for `C#CCOC(=O)[C@@H](C)Oc1ccc(Oc2ncc(Cl)cc2F)cc1` [Clodinafop-propargyl], the “Wnt reporter firefly/Renilla luciferase ratio” value (concentration: 0.01 uM) worked out at 1.28; the “Wnt reporter firefly/Renilla luciferase ratio” value (concentration: 0.1 uM) came out at 1.37; the “Wnt reporter firefly/Renilla luciferase ratio” value (concentration: 1 uM) amounted to 1.14; the “Wnt reporter firefly/Renilla luciferase ratio” value (concentration: 10 uM) stood at 1.25; the “Wnt reporter firefly/Renilla luciferase ratio” value (concentration: 100 uM) amounted to 0.479.

In the case of `CCCCC(CC)C(=O)O` (configuration not stated) [2-Ethylhexanoic acid], the “Wnt reporter firefly/Renilla luciferase ratio” value runs as follows: (concentration: 0.1 uM) 0.925; (concentration: 1 uM) 1; (concentration: 10 uM) 1.4; (concentration: 100 uM) 1.2.

On to `COc1c(N2CC3CCCNC3C2)c(F)cc2c(=O)c(C(=O)O)cn(C3CC3)c12` (configuration not stated) [Moxifloxacin], for which the “Wnt reporter firefly/Renilla luciferase ratio” value was determined as 0.907 (concentration: 0.01 uM); 1.02 (concentration: 0.1 uM); 1.07 (concentration: 1 uM); 0.95 (concentration: 10 uM); 0.752 (concentration: 100 uM).

In the case of `O=C(O)C1(C(=O)Nc2ccc(Cl)cc2Cl)CC1` [Cyclanilide], the “Wnt reporter firefly/Renilla luciferase ratio” value was found to be 1.46 (concentration: 0.01 uM); 1.6 (concentration: 0.1 uM); 1.16 (concentration: 1 uM); 1.53 (concentration: 10 uM); 0.874 (concentration: 100 uM).

For `CC(=O)c1ccccc1` [Acetophenone], the “Wnt reporter firefly/Renilla luciferase ratio” value (concentration: 0.1 uM) was 1.48, the “Wnt reporter firefly/Renilla luciferase ratio” value (concentration: 1 uM) was 1.03, the “Wnt reporter firefly/Renilla luciferase ratio” value (concentration: 10 uM) came out at 1.27 and the “Wnt reporter firefly/Renilla luciferase ratio” value (concentration: 100 uM) came out at 1.46.

Values taken from the supplement of paper PMC9254222.
